Where “and” joins values, the source holds several entries; their conditions need not be identical. Equal entries are not always repeated. Records with an inconclusive call do not appear. Where a structure was tested more than once in an assay, its records may differ in their call. Calls of active or inactive are those of the source. The call rests on the fitted dose curve; in most records, active means well fitted inhibition curve with a large enough effect; inconclusive means small, poorly fitted or top-dose-only effect; inactive means flat fitted curve, though single readings scatter. Peptide text beside a SMILES is read from it.
On the % scale 0 is the no-effect control and ±100 the full control effect; potency means the concentration at half of the fitted maximal effect.

The assay relates to KB-3-1. The assay can be described thus: Cytotoxic Profiling of Annotated Libraries Using Quantitative High-Throughput Screening (AID 1296008). Further: nearly all actives have a fitted effect of over 60% in size. Particulars: Five cell lines viability, CellTiter-Glo ATP luminescence, 48-72 h; max response: hits give low values. The gist of the method: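 Cells exposed to compounds for 48 or 72 hr at 37 degrees Celsius. Viability read as ATP-coupled luminescence with CellTiter-Glo after 10 min at room temperature.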
A general note: In ATP-based viability assays light output follows the ATP content of the culture.
Take `CC1=C(C)C(=O)C(C(CCCCCC(=O)O)c2ccccc2)=C(C)C1=O` (configuration not stated): the max response is 6.39% (inactive).
In the case of `CC(=O)Nc1ccc(O)cc1`, the max response was 23.8% (inactive) and 2.6% (inactive).
For the molecule `Cc1cc2c(s1)Nc1ccccc1N=C2N1CCN(C)CC1`, the max response is 7.18% (inactive) and 6.8% (inactive); the result was inactive.
Consider `Cc1cccc(CN2CCN(C(c3ccccc3)c3ccc(Cl)cc3)CC2)c1` (configuration not stated), for which the max response is 8.45% (inactive) and -5.16% (inactive).
Same read-out and setting: then `COC(=O)N[C@H](C(=O)N[C@@H](Cc1ccccc1)[C@@H](O)CN(Cc1ccc(-c2ccccn2)cc1)NC(=O)[C@@H](NC(=O)OC)C(C)(C)C)C(C)(C)C`, with 5.51% (inactive) and -5.77% (inactive).
As to `CCN(CC)C(=S)SSC(=S)N(CC)CC`, the Potency was 0.0833 µM (active); the max response was 0.882% (inactive) and 32.2% (inactive).
With `CCC1=C(C)CN(C(=O)NCCc2ccc(S(=O)(=O)NC(=O)NC3CCC(C)CC3)cc2)C1=O` (configuration not stated), the max response is -10.1% (inactive) and -9.63% (inactive).
On the same count and under the same terms, then `CN(C)c1ccc(O)c2c1C[C@H]1C[C@H]3[C@H](N(C)C)C(=O)C(C(N)=O)=C(O)[C@@]3(O)C(=O)C1=C2O`, with 5.11% (inactive) and -5.52% (inactive) and -6.53% (inactive).
For the molecule `O=C(NC(Cc1cc(=O)[nH]c2ccccc12)C(=O)O)c1ccc(Cl)cc1` (configuration not stated), the max response was 9.29% (inactive) and the result was inactive.
Consider `O=C(NCC1CCCCN1)c1cc(OCC(F)(F)F)ccc1OCC(F)(F)F` (configuration not stated), for which the max response is 3.67% (inactive).
Regarding `Clc1ccc(C(Cn2ccnc2)OCc2ccsc2Cl)c(Cl)c1` (configuration not stated), the max response is -26.3% (inactive) and -17.4% (inactive).
Take `CN(C)C(=O)COC(=O)Cc1ccc(OC(=O)c2ccc(N=C(N)N)cc2)cc1`: the max response was 4.33% (inactive) and 2.16% (inactive).
For `COc1cc(C(C)=O)ccc1OCCCN1CCC(c2noc3cc(F)ccc23)CC1`, the molecule was classed as inactive.
In the case of `CCC[C@@H]1C[C@@H](C(=O)N[C@@H]([C@H]2O[C@H](SC)[C@H](O)[C@@H](O)[C@H]2O)[C@@H](C)O)N(C)C1`, the max response was -5.54% (inactive).
For `Cc1cc2cc3c(C)cc(=O)oc3c(C)c2o1`, the max response is -3.63% (inactive) and the molecule was classed as inactive.
With `CCCS(=O)c1ccc2nc(NC(=O)OC)[nH]c2c1` (configuration not stated), the Potency is 20.6 µM (active).
Regarding `Clc1ccc(C(Cn2ccnc2)OCc2c(Cl)cccc2Cl)c(Cl)c1` (configuration not stated), the max response is -15.6% (inactive) and -6.5% (inactive) and -4.2% (inactive).
For the molecule `Cc1ccc(C)c(OCCCC(C)(C)C(=O)O)c1`, the max response is 8.09% (inactive) and 8.97% (inactive).
Turning to `CC(C)[C@H](N)C(=O)OCCOCn1cnc2c(=O)[nH]c(N)nc21`, the max response was 10.2% (inactive) and the call was inactive.
Turning to `Clc1ccc(C(Cn2ccnc2)OCc2ccc(Sc3ccccc3)cc2)c(Cl)c1` (configuration not stated), the max response was -18.4% (inactive).
On to `Cc1ncc([N+](=O)[O-])n1CC(C)O` (configuration not stated), for which the max response was 2.22% (inactive) and 6.66% (inactive).
For the molecule `Cc1c(C(=O)NN2CCCCC2)nn(-c2ccc(Cl)cc2Cl)c1-c1ccc(Cl)cc1`, the max response is -25.1% (inactive).
For `Cn1c(NCCN(CCO)CCCc2ccc([N+](=O)[O-])cc2)cc(=O)n(C)c1=O`, the max response was 3.71% (inactive) and -8.99% (inactive).
Still for that read-out and setting: the result for `COc1ccc2cc([C@H](C)C(=O)O)ccc2c1` reads 11.2% (inactive) and 5.36% (inactive) and -1.1% (inactive); that for `COC1=C(OC)C(=O)C(CCCCCCCCCCO)=C(C)C1=O`, -4.5% (inactive) and -1.13% (inactive).
Take `COc1ccc(C2(C#N)CCC(C(=O)O)CC2)cc1OC1CCCC1` (configuration not stated): the max response was 6.11% (inactive) and 7.73% (inactive) and 2.33% (inactive).
Take `COC(=O)[C@H](Cc1ccccc1)NC(=O)[C@@H](N)CC(=O)O` (H-Asp-Phe-OMe): the max response is 0.426% (inactive) and 2.8% (inactive) and -6.99% (inactive).

These data come from PubChem BioAssay (NCATS).
